Experimental findings from the OligoGym collection are described below.
Further: reference of the scale not given here.

In the first experiment the target is GOLGA1. Nature of the experiment: pooled miR-30 sensor sort-seq; sequence = guide strand. The following applies: shRNA.
TTTATCTTCTGCAAGTTTCGGA gave a sensor-assay potency score (higher = more potent) of 0.43. Consider TGATCTTACTTTCTGCACCTGT, for which the sensor-assay potency score (higher = more potent) is -0.0709.

TTGAGTTTCAGCAGTGACCTTT had a sensor-assay potency score (higher = more potent) of 0.403.

For a further experiment, the target named is GORASP1. The description is as above. The following applies: shRNA.
TGACTTGGAGTTATACACCATC gave a sensor-assay potency score (higher = more potent) of -1.14. On the same count and under the same terms, the value for TACACCATCAGCTTCAAGGGCT was 0.394.

In turn, TGAAGATGGTTCCACATCCAGC had a sensor-assay potency score (higher = more potent) of -1.37. On the same count and under the same terms, next, AATATTAGCATTGATACCCATT: -1.46; TCCATGTAGTCACTCTGCCTGG: -1.3. Still for that read-out and setting: the value for TAACTCGCTGCACTGGAGGTGG was -0.397.

For TTATCCTCCAACTTATGGGGGA, the sensor-assay potency score (higher = more potent) was -0.359. Still for that read-out and setting: the value for TTCAGTAGTGCCTTCAGGGTGT was 0.45. On the same count and under the same terms, next, TTCCACATCCAGCACATGCCAC: -1.05; TTATACACCATCAGCTTCAAGG: -1.

In the next experiment the target is GP1BA. The description is as above. The following applies: shRNA.
Turning to TATACAGCGAGTTCTCTTGGAG, the sensor-assay potency score (higher = more potent) was -0.385. Still for that read-out and setting: the value for TTTGGCTGTCTAGAGAAGCAGT was -0.816. For the sequence TTTGGTATTGTATACAGCGAGT, the sensor-assay potency score (higher = more potent) was -0.992. In the case of TTCAGCATTGTCCTGCAGCCAG, the sensor-assay potency score (higher = more potent) was -0.558. On the same count and under the same terms, next, TTGACCACAGTCCTTGTGGCAC: -0.461; TAGAGGATCTCACAGTTGCATA: -1.69; TTTCAGGTAGAGCTCTTGGAGT: -0.846. In turn, TAGTGGATTCTTGTGTTGGATG registered a sensor-assay potency score (higher = more potent) of -1.15. On the same count and under the same terms, the value for TTGGGGTCCATCTAGGTGGGAA was -0.196; that for TAGACGGGAAACTTGTCTGAAT was -0.507; that for ATTTTCAGCATTGTCCTGCAGC was -0.496. AACTTGACCACAGTCCTTGTGG yielded a sensor-assay potency score (higher = more potent) of 0.0455.
